Drawing on ChEMBL document CHEMBL3988442, “University of Dundee, Small-Polar-MMV Screening Library” (2021), this text covers Percent Effect and PXC50 for three compounds.

Experiment [1] deals with Protein translocase subunit SecA (Escherichia coli (strain K12)) (UniProt P10408). The experiment in a line: Assay to Identify E. coli SecA ATPase Inhibitors. In kind it is functional. More on the design: scale not given: direction of the effect not stated beside the values. To be noted: 30 µM.
The target of experiment [2] is T1, Ubiquitin-activating enzyme e1, putative (Leishmania donovani (strain BPK282A1)) (UniProt E9BSI1).
T1 sequence (whole entry): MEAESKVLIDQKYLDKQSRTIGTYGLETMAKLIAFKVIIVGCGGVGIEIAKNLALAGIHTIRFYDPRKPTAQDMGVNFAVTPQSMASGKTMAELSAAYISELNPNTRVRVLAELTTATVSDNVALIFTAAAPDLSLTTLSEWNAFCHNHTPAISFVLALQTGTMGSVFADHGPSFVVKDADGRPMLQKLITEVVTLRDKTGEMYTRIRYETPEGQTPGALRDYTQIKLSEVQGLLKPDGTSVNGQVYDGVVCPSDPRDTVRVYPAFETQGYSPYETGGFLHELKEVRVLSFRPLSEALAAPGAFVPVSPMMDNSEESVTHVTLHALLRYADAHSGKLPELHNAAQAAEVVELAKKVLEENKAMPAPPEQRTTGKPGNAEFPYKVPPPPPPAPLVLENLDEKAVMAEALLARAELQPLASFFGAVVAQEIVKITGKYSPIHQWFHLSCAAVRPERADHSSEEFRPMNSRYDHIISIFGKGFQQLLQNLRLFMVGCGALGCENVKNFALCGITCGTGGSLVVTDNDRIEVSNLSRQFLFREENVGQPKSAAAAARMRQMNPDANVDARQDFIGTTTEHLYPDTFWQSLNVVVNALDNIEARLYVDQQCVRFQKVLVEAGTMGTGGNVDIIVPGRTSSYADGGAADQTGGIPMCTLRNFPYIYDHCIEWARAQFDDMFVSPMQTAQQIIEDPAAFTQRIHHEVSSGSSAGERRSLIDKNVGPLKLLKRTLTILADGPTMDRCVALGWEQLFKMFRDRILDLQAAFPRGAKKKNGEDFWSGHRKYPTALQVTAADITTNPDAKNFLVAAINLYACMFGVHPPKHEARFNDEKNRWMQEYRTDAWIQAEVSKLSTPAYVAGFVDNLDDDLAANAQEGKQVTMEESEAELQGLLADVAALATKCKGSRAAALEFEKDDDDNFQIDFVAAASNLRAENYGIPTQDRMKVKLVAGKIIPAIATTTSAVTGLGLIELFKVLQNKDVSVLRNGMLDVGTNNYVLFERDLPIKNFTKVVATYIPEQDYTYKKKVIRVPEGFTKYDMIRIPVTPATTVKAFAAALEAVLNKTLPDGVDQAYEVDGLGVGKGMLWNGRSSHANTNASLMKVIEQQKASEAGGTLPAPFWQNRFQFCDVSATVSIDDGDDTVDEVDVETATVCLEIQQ
Nature of the experiment: Leishmania donovani Ubiquitin Activating Enzyme (LdE1). Format: functional. More on the design: scale not given: direction of the effect not stated beside the values. The following applies: 30 µM.

In experiment [3] the target is T2, Aspartate--tRNA(Asp/Asn) ligase (Mycobacterium tuberculosis (strain ATCC 25618 / H37Rv)) (UniProt P9WFW3). Also: in the data most compounds retested in dose-response had high values.
T2 sequence (whole entry): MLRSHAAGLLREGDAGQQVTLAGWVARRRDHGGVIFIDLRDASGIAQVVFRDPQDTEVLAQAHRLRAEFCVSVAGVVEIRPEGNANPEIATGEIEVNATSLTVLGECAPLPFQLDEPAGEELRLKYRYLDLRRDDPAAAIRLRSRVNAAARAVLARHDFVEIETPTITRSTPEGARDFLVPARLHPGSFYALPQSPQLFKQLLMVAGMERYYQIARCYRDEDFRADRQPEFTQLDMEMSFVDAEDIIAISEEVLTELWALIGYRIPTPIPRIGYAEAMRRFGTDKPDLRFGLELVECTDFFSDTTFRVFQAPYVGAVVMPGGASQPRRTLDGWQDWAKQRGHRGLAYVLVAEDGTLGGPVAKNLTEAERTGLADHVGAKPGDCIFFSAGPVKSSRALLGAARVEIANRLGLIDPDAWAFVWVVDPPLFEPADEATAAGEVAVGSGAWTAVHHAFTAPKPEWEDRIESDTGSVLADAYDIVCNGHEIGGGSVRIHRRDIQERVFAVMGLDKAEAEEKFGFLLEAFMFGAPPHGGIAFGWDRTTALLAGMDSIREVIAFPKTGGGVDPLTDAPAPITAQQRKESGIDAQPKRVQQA
Nature of the experiment: Assay for Asp RNA synthetase-1 from Mycobacterium tuberculosis. More on the design: scale not given: direction of the effect not stated beside the values. Format: functional. The following applies: 30 µM.

In experiment [4] the target is AMP-activated protein kinase, AMPK (Homo sapiens) (UniProt P54646+O43741+P54619+Q9UGJ0+Q9Y478+Q13131+Q9UGI9). The experiment in a line: AMP-dependent Kinase enzyme assay. An in vitro enzyme assay that detects ADP turnover that is directly proportional to AMPK activity. This uses naive AMPK that is activated during the assay with MK-8722. Format: functional. More on the design: scale not given: direction of the effect not stated beside the values. The following applies: 30 µM.

Experiment [5] addresses Sialic acid-binding Ig-like lectin 9 (Homo sapiens) (UniProt Q9Y336). The experiment in a line: Hs-Siglec9 ALPHAscreen SOP 20170721. The arrangement: scale not given: direction of the effect not stated beside the values. To be noted: 10 µM. For orientation: In Alpha technology, singlet oxygen from a donor bead excites a nearby acceptor bead.
Experiment [6] concerns Trypanosoma cruzi. The experiment in a line: Trypanosoma cruzi phosphomannomutase and mannose-1-phosphate guanylyltransferase assay. In kind it is functional. The arrangement: scale not given: direction of the effect not stated beside the values. To be noted: 10 µM.
The target of experiment [7] is T3, Arginase-2, mitochondrial (Homo sapiens) (UniProt P78540).
T3 sequence (whole entry): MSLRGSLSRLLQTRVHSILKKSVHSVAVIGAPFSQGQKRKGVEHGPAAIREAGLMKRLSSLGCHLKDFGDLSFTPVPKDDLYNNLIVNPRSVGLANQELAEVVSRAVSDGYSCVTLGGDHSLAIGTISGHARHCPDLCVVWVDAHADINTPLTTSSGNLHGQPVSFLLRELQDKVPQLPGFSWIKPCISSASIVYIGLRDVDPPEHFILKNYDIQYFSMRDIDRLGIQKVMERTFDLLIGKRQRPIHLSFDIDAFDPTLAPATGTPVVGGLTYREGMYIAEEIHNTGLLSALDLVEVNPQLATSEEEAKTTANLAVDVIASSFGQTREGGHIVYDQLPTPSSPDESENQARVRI
The experiment in a line: in vitro enzyme assay to detect the production of urea directly proportional to the activity of Arginase II. Format: functional. More on the design: scale not given: in the data most compounds retested in dose-response had high values. The following applies: 33.3 µM.

The target of experiment [8] is T4, Proteasome subunit beta (Trypanosoma cruzi) (UniProt O96673).
T4 sequence (whole entry): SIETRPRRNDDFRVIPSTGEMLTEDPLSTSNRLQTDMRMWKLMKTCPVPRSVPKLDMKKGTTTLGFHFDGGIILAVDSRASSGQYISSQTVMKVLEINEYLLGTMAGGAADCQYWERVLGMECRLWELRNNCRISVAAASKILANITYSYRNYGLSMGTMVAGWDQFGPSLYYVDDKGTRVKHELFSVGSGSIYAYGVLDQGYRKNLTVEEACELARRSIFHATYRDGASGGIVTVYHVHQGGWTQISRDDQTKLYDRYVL
Nature of the experiment: Trypanosoma cruzi proteasome chymotrypsin-like activity (TcProtChymo) assay. Format: functional. The arrangement: scale not given: in the data most compounds retested in dose-response had high values. To be noted: 9.37 µM.

The species named for experiment [9] is Homo sapiens. The experiment in a line: To identify inhibition of the IFN signalling (Jak-Stat) pathway via expression of an eGFP reporter gene under the control of an IFN-stimulated response element (ISRE) containing MxA promoter. Format: functional. More on the design: scale not given: direction of the effect not stated beside the values. To be noted: 30 µM.

Experiment [10] addresses Shiga toxin 2 (Escherichia coli O157:H7) (UniProt P09385+P09386). The experiment in a line: E. coli 0.157:H7 Shiga Toxin SOP - stx2 screening assay. In kind it is functional. More on the design: scale not given: direction of the effect not stated beside the values. To be noted: 30 µM.
Experiment [11] addresses T5, Tyrosyl-tRNA synthetase, putative (Trypanosoma cruzi (strain CL Brener)) (UniProt Q4DSP6).
T5 sequence (whole entry): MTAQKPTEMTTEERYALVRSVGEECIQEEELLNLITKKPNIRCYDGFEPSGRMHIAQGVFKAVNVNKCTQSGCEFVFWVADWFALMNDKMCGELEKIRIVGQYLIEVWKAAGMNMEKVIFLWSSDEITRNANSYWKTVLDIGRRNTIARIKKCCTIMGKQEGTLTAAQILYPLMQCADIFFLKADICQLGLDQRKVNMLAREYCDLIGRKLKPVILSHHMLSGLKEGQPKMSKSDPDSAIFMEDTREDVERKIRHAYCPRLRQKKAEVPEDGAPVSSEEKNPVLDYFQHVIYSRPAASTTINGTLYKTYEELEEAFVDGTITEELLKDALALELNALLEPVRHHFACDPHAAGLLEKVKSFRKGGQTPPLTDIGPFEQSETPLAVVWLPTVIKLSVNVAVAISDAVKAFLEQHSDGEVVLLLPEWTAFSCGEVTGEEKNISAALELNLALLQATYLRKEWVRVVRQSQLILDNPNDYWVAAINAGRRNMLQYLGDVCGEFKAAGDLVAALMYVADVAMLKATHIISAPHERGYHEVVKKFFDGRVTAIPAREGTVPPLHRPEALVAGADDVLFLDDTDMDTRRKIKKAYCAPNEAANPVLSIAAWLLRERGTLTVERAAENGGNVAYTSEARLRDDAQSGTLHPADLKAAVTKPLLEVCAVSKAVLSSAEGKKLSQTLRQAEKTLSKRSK
The experiment in a line: Trypanosoma cruzi tyrosyl tRNA synthetase (TcYRS) _High Tyrosine SOP. In kind it is functional. More on the design: scale not given: in the data most compounds retested in dose-response had high values. The following applies: 30 µM.

For experiment [12], the target named is T5, Tyrosyl-tRNA synthetase, putative (Trypanosoma cruzi (strain CL Brener)). Nature of the experiment: Trypanosoma cruzi tyrosyl tRNA synthetase (TcYRS) SOP. To be noted: 30 µM. More on the design: scale not given: direction of the effect not stated beside the values. Format: functional.
For experiment [13], the target named is Chromo domain-containing protein 1 (Saccharomyces cerevisiae (strain ATCC 204508 / S288c) (Baker's yeast)) (UniProt P32657). The experiment in a line: ScCHD-1 Enzyme Inhibition Assay. The following applies: 30 µM. In kind it is functional. The arrangement: scale not given: in the data most compounds retested in dose-response had high values.
Chain of Chromo domain-containing protein 1 (Saccharomyces cerevisiae (strain ATCC 204508 / S288c) (Baker's yeast)) (P32657 whole entry, the tested form may be a part): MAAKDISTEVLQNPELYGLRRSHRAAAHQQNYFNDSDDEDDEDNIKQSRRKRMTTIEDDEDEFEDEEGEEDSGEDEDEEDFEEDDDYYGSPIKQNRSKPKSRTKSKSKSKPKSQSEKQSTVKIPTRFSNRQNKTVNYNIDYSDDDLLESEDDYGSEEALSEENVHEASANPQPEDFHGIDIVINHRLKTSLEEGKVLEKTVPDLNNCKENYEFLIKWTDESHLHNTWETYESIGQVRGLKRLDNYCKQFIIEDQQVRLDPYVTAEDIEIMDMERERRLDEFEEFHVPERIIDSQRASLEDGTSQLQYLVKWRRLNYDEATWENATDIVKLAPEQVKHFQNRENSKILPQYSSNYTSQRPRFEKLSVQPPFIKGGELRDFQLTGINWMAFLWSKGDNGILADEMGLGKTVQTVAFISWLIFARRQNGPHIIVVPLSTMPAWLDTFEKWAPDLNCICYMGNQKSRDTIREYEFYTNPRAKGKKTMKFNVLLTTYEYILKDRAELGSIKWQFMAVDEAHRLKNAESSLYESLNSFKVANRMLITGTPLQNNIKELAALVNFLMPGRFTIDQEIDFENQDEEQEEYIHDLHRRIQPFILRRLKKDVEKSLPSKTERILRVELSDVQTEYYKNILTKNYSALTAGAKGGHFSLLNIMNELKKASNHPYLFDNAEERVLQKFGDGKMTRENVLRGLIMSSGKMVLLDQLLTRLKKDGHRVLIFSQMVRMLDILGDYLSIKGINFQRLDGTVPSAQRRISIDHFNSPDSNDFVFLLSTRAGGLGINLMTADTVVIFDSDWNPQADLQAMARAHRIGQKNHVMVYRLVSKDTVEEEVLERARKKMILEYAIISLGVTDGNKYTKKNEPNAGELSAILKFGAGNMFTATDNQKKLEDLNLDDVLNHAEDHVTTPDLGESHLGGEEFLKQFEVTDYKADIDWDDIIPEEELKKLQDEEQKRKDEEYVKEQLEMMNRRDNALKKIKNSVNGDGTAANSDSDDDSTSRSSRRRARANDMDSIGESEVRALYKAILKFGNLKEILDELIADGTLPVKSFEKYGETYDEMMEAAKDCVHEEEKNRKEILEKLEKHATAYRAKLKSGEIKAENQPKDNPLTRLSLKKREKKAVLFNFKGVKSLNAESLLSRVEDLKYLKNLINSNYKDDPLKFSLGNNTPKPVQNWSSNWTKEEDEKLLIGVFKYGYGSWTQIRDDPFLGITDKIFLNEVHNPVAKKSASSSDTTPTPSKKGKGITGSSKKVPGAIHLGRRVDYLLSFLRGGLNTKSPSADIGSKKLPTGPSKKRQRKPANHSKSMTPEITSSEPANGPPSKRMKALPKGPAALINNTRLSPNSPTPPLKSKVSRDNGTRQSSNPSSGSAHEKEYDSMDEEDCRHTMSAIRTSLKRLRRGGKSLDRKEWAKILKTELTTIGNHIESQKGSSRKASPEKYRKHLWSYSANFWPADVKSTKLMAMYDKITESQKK
For experiment [14], the target named is T6, Methionyl-tRNA synthetase, putative (Leishmania donovani (strain BPK282A1)) (UniProt E9BF75).
T6 sequence (whole entry): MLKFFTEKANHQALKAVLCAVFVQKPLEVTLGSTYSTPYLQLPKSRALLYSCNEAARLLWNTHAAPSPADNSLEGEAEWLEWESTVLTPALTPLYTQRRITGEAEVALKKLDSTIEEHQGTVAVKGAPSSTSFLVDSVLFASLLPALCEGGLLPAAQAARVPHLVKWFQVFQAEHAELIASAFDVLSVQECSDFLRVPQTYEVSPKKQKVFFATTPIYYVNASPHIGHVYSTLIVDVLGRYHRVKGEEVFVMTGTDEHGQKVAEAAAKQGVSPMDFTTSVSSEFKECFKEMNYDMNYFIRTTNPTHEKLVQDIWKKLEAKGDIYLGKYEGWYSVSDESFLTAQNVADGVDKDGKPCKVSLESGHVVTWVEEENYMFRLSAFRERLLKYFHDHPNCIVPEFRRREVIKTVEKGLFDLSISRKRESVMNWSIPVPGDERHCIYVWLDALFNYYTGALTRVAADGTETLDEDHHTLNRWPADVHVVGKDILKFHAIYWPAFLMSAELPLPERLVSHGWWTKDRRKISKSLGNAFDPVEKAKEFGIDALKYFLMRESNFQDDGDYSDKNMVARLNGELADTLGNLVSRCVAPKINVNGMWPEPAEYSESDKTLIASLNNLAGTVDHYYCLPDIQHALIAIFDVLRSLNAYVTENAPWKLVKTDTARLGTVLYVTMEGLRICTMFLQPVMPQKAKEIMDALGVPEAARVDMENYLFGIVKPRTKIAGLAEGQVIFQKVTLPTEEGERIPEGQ
Nature of the experiment: Leishmania donovani Methionine tRNA synthetase (LdMetRS):v7. Dose response assay. The arrangement: conc 80 nM, time 150 minutes. In kind it is functional.

For some of these results: Results with a measured potency or affinity are listed apart.

Chain of Sialic acid-binding Ig-like lectin 9 (Homo sapiens) (Q9Y336 whole entry): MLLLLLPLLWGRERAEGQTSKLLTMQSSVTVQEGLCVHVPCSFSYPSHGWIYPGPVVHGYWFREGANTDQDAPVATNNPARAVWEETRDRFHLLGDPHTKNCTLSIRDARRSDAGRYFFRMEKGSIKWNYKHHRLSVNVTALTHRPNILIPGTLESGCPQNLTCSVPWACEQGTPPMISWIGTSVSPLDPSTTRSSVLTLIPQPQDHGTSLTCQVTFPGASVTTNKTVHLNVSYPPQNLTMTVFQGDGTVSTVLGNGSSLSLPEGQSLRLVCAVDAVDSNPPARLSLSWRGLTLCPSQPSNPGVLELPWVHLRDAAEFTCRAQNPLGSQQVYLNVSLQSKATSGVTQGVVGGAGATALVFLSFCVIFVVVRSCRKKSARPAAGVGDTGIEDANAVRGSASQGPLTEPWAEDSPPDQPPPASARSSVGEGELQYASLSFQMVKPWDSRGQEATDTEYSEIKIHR
Chain of Protein translocase subunit SecA (Escherichia coli (strain K12)) (P10408 whole entry): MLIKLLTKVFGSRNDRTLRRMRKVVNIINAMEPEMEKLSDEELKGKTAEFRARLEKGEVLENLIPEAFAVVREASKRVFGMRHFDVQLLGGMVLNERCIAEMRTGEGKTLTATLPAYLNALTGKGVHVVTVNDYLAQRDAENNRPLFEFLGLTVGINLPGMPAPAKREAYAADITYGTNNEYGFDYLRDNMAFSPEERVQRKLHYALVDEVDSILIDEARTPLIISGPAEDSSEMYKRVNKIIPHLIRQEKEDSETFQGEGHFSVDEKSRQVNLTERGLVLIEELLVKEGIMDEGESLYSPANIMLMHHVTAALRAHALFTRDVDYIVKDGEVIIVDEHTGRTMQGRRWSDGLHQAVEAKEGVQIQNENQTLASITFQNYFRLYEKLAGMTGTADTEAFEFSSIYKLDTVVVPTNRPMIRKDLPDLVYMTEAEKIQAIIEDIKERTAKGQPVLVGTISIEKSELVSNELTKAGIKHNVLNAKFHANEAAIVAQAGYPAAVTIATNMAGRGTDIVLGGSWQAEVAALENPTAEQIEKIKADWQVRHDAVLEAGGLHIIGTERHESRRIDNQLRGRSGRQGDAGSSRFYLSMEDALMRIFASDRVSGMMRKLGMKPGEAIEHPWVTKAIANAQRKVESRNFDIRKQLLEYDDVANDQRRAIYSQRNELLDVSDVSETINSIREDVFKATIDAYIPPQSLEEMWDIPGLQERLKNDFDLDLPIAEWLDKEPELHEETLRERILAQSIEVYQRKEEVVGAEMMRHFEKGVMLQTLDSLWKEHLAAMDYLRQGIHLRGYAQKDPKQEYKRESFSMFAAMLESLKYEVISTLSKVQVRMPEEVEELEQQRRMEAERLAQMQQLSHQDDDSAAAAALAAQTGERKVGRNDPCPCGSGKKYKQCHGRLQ

Consider `Cc1noc([C@@H]2C[C@H]3CN(Cc4cc(C)on4)C[C@H]3O2)n1`, for which the Percent Effect in experiment [1] was -0.923%; in [2], 10.4%; in experiment [3], 2.67%; in [4], 5.31%; in experiment [5] it was -5.26%; in [6] it was -4.63%. Moreover, the Percent Effect in experiment [7] is 9.68%; in experiment [8] it was 12.4%; in experiment [9] it was 10.4%; in experiment [10] it was -9.84%; in experiment [11], 3.17%; in experiment [12] it was 6.41%. Also, the Percent Effect in experiment [13] was -8.87%.
`Oc1cc(Cl)cc(Cl)c1`: the PXC50 in experiment [14] (MAX_EFFECT 13.49809886) and in experiment [14] (MAX_EFFECT 17.06263499) was less than 3 in each case.
For the compound `NCC1(c2cccc(Br)c2)CCOCC1`, the Percent Effect is -5.22% in [1]; 2.7% in experiment [2]; 5.62% in experiment [3]; -4.06% in [4]; -6.14% in [5]; -2.93% in experiment [6]. The Percent Effect was -22.5% in [7]; 8.2% in experiment [8]; 2.44% in experiment [9]; -23.5% in [10]; 8.91% in [11]; -6.1% in experiment [12]. Besides, the Percent Effect in experiment [13] was -2.29%.
